AC50 data for one molecule are collected here from PubChem BioAssay AID2284151 (EPA ToxCast).

The structures appear in SMILES notation. Results filed as inconclusive are left out. Calls of active or inactive are those of the source. The calls were made as follows: active = hit-call score of the fitted dose curve at least 0.9, where 1 is the maximum; inactive = score below 0.9.

In this test the target is human Cholecystokinin Receptor CCK2 (CCKB) Agonism, CCKBR (gene 887) (UniProt P32239). The experiment in a line: ERF_FR_GPCR_hCCKBR: Eurofins (ERF) G Protein-Coupled Receptor (GPCR) Radioligand Binding LeadHunter Assay for human Cholecystokinin Receptor CCK2 (CCKB) Agonism. The protocol: ERF_FR_GPCR_hCCKBR is a biochemical, single-readout assay that uses extracted gene-proteins in a cell-free assay. Measurements were taken 1 hour after chemical dosing in a 96-well plate. See CCK2 (CCKB) Human Cholecystokinin GPCR Binding (Agonist Radioligand) Assay, Cerep.ERF_FR_GPCR_hCCKBR is an assay component calculated from the ERF_FR_GPCR_hCCKBR assay. It is designed to measure radioligand binding using a type of binding reporter as detected by scintillation counting with radiometry technology.Data from the assay component ERF_FR_GPCR_hCCKBR was analyzed at the assay endpoint, ERF_FR_GPCR_hCCKBR, in the positive analysis fitting direction relative to DMSO as the negative control and baseline of activity. Using a type of binding reporter, […] activity can be used to understand changes in binding as they relate to gene CCKBR. To generalize the intended target to other relatable targets, this assay endpoint is annotated to the gpcr intended target family, where the subfamily is cholecystokinin.
Chain of human Cholecystokinin Receptor CCK2 (CCKB) Agonism, CCKBR (gene 887) (P32239 whole entry, looked up): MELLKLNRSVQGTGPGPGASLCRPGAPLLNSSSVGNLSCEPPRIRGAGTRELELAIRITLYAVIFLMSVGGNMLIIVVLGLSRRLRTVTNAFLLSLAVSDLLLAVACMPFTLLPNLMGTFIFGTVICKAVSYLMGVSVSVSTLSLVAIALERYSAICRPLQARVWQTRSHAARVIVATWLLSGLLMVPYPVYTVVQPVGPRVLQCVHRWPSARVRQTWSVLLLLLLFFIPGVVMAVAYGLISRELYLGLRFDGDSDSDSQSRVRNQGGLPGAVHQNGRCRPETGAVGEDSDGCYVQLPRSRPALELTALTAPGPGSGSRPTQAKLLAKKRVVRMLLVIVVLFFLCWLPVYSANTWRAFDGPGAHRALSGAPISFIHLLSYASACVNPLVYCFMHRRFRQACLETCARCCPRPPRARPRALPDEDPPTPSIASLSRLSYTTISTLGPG
Human cells are incubated for 60 minutes at room temprature with [125I]CCK-8s ligand (0.08 nM) and CCK-8s as control inhibitor.Test Sample Requirements: Minimum for 1) Screen: 60 ul of 10 mM stock -OR- 1 mg (pre-weighed) for 10 uM final testing. 2) Dose Response: 90 ul of 10 mM stock -OR- 1 mg (pre-weighed) for a top concentration at 10 uM.
Regarding `O=C(/C=C/c1ccc(O)cc1)CC(=O)/C=C/c1ccc(O)cc1`, the AC50 was 3.43 µM (active).
